{
  "source": "paper PMC5540273",
  "about": "(PLoS ONE, 2017)",
  "key": {"PKAC-alpha": {"test_system": "T1, PKAC-alpha", "T1 construct": "gene PRKACA"}, "PIP5K2C": {"test_system": "T2, PIP5K2C", "T2 construct": "gene PIP4K2C"}, "PIK4CB": {"test_system": "T3, PIK4CB", "T3 construct": "gene PI4KB"}, "PFTK1": {"test_system": "T4, PFTK1", "T4 construct": "gene CDK14"}},
  "note": "Values joined by “and” are separate entries in the source; they are usually repeats but may differ in a detail not shown here. Equal entries are not always repeated.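 Also: kd values determined as follow-up on hits from a single-replicate KINOMEscan panel screen.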",
  "data": [
    {"smiles": "CC(C)(C)c1ccc(C(=O)Nc2cn3cc(Cl)ccc3n2)cc1", "values": [
      {"measurement": "Kd", "setting": "PRKCI", "result": "> 10000", "unit": "nM"}
    ]},
    {"smiles": "COc1ccccc1CNC(=O)c1cc(C(=O)c2ccccc2C)c[nH]1", "note": "[GSK364507]", "values": [
      {"measurement": "Kd", "setting": "PLK4", "result": "> 10000", "unit": "nM"}
    ]},
    {"smiles": "CCn1c(-c2ccccn2)nc2cnccc21", "note": "[SB-736398]", "values": [
      {"measurement": "Kd", "setting": "PKAC-alpha", "result": "> 10000", "unit": "nM"}
    ]},
    {"smiles": "Cc1cccc(-c2cc(Nc3ccncc3)c3ccccc3n2)n1", "note": "[GSK223675]", "values": [
      {"measurement": "Kd", "setting": "PRKD1", "result": 100, "unit": "nM"},
      {"measurement": "Kd", "setting": "PRKD2", "result": 300, "unit": "nM"},
      {"measurement": "Kd", "setting": "PRKD3", "result": 210, "unit": "nM"}
    ]},
    {"smiles": "COc1ccc(Nc2nccc(-c3cccc(NC(=O)c4cc5cc(F)ccc5[nH]4)c3)n2)cc1", "note": "[GSK1229782]", "values": [
      {"measurement": "Kd", "setting": "PIP5K2C", "result": 1400, "unit": "nM"}
    ]},
    {"smiles": "O=S(=O)(c1ccc(-c2ccnc3[nH]ccc23)cc1)N1CCCC1", "note": "[GSK846226]", "values": [
      {"measurement": "Kd", "setting": "PKAC-alpha", "result": 260, "unit": "nM"}
    ]},
    {"smiles": "COc1ccc(CNC(=O)NC2CCN(c3ccnc(Nc4cc(OC)c(OC)c(OC)c4)n3)C2)cc1", "note": "(centres unmarked) [GSK1379748]", "values": [
      {"measurement": "Kd", "setting": "PIP5K2C", "result": 600, "unit": "nM"}
    ]},
    {"smiles": "Cl.NC(=O)c1cccc(Nc2nccc(Nc3ccc(Oc4cccc(Cl)c4)c(Cl)c3)n2)c1", "note": "[GW659008]", "values": [
      {"measurement": "Kd", "setting": "PIK4CB", "result": "> 10000", "unit": "nM"}
    ]},
    {"smiles": "Cc1cccc(-c2nc(Nc3ccncc3)c3ccccc3n2)n1", "note": "[GW855857]", "values": [
      {"measurement": "Kd", "setting": "PRKD1", "result": 9.7, "unit": "nM"},
      {"measurement": "Kd", "setting": "PRKD2", "result": 17, "unit": "nM"}
    ]},
    {"smiles": "Cc1ccc(C(=O)Nc2ccc(Nc3ccnc4cc(-c5ccccn5)ccc34)cc2O)cc1.Cl", "note": "[GW440146]", "values": [
      {"measurement": "Kd", "setting": "PIK3CD", "result": "> 10000", "unit": "nM"}
    ]},
    {"smiles": "O=c1cc(N2CCOCC2)nc2n(Cc3cccc(Cl)c3Cl)ccn12", "note": "[GSK2286295]", "values": [
      {"measurement": "Kd", "setting": "PIK3CB", "result": 3.5, "unit": "nM"},
      {"measurement": "Kd", "setting": "PIK3CD", "result": 79, "unit": "nM"}
    ]},
    {"smiles": "O=C(Nc1n[nH]c2cc(-c3cccc(F)c3F)ccc12)C1CC1", "note": "[SB-733894]", "values": [
      {"measurement": "Kd", "setting": "PIKFYVE", "result": "> 10000", "unit": "nM"}
    ]},
    {"smiles": "Fc1cc(Cl)ccc1Nc1ccnc2cc(-c3ccc(CN4CCCCC4)o3)ccc12", "note": "[GW560116]", "values": [
      {"measurement": "Kd", "setting": "PKAC-alpha", "result": "> 10000", "unit": "nM"}
    ]},
    {"smiles": "CSc1nn2c(=O)cc(N3CCOCC3)nc2n1Cc1cccc(C(F)(F)F)c1C", "note": "[GSK2363608]", "values": [
      {"measurement": "Kd", "setting": "PIK3CB", "result": "0.48 nM and 0.26 nM"},
      {"measurement": "Kd", "setting": "PIK3CD", "result": "64 nM and 47 nM"}
    ]},
    {"smiles": "Cc1cccc(-c2nc(C)cc(Nc3ccncc3)n2)n1", "note": "[GSK257997]", "values": [
      {"measurement": "Kd", "setting": "PRKD2", "result": 1100, "unit": "nM"},
      {"measurement": "Kd", "setting": "PRKD3", "result": 1000, "unit": "nM"}
    ]},
    {"smiles": "Nc1ncnc2[nH]c(-c3ccccc3)nc12", "note": "[AH5015]", "values": [
      {"measurement": "Kd", "setting": "PLK4", "result": "> 10000", "unit": "nM"}
    ]},
    {"smiles": "Cc1cc(N2Cc3ccccc3C2)nc(Nc2ccc(S(=O)(=O)N3CCOCC3)cc2)n1.Cl", "note": "[GSK1669917]", "values": [
      {"measurement": "Kd", "setting": "PIK4CB", "result": "> 10000", "unit": "nM"}
    ]},
    {"smiles": "COc1cc2ncn(-c3cc(OCC4CCCO4)c(C(N)=O)s3)c2cc1OC", "note": "(centres unmarked) [GSK204607]", "values": [
      {"measurement": "Kd", "setting": "PIP5K1C", "result": 7700, "unit": "nM"},
      {"measurement": "Kd", "setting": "PLK1", "result": 13, "unit": "nM"},
      {"measurement": "Kd", "setting": "PLK2", "result": 4.4, "unit": "nM"},
      {"measurement": "Kd", "setting": "PLK3", "result": 40, "unit": "nM"},
      {"measurement": "Kd", "setting": "PRKCI", "result": "> 10000", "unit": "nM"}
    ]},
    {"smiles": "COc1cc2ncnc(Nc3ccc4nc(-c5ccccc5)[nH]c4c3)c2cc1OC.Cl", "note": "[GW282450]", "values": [
      {"measurement": "Kd", "setting": "PLK4", "result": 1600, "unit": "nM"}
    ]},
    {"smiles": "Cc1cccc(-c2nc(Nc3cccc(C(N)=O)c3)c3ccccc3n2)n1", "note": "[GW876019]", "values": [
      {"measurement": "Kd", "setting": "PRKD3", "result": 820, "unit": "nM"}
    ]},
    {"smiles": "Cc1cccc(-c2nc(Nc3ccc4[nH]ncc4c3)c3ccccc3n2)n1", "note": "[GW857175]", "values": [
      {"measurement": "Kd", "setting": "PIKFYVE", "result": 700, "unit": "nM"},
      {"measurement": "Kd", "setting": "PRKD1", "result": 19, "unit": "nM"},
      {"measurement": "Kd", "setting": "PRKD2", "result": 15, "unit": "nM"},
      {"measurement": "Kd", "setting": "PRKD3", "result": 11, "unit": "nM"}
    ]},
    {"smiles": "Cc1c(Cn2ccn3c(=O)cc(N4CCOCC4)nc23)cccc1C(F)(F)F", "note": "[GSK2289044]", "values": [
      {"measurement": "Kd", "setting": "PIK3CB", "result": 1.5, "unit": "nM"},
      {"measurement": "Kd", "setting": "PIK3CD", "result": 170, "unit": "nM"}
    ]},
    {"smiles": "CCCc1ccc(S(=O)(=O)NC2CCN(c3ccnc(Nc4ccc(F)cc4)n3)C2)cc1", "note": "(centres unmarked) [GSK1379715]", "values": [
      {"measurement": "Kd", "setting": "PKAC-alpha", "result": "> 10000", "unit": "nM"}
    ]},
    {"smiles": "COc1ccc(Nc2nccc(NCCNC(=O)Nc3ccccc3F)n2)cc1", "note": "[GSK1379901]", "values": [
      {"measurement": "Kd", "setting": "PRKD2", "result": "> 10000", "unit": "nM"}
    ]},
    {"smiles": "COc1cc2nccc(Nc3ccc(NC(=O)c4ccc(C)cc4)c(O)c3)c2cc1OC.Cl", "note": "[GW440132]", "values": [
      {"measurement": "Kd", "setting": "PFTK1", "result": "> 10000", "unit": "nM"},
      {"measurement": "Kd", "setting": "PIK3C2B", "result": "> 10000", "unit": "nM"},
      {"measurement": "Kd", "setting": "PIK3CA", "result": "> 10000", "unit": "nM"},
      {"measurement": "Kd", "setting": "PIK3CG", "result": "> 10000", "unit": "nM"}
    ]},
    {"smiles": "COc1ccc2nc(-c3cccc(C)n3)nc(Nc3ccncc3)c2c1", "note": "[GSK204919]", "values": [
      {"measurement": "Kd", "setting": "PIKFYVE", "result": 1200, "unit": "nM"},
      {"measurement": "Kd", "setting": "PRKD1", "result": 51, "unit": "nM"},
      {"measurement": "Kd", "setting": "PRKD2", "result": 34, "unit": "nM"},
      {"measurement": "Kd", "setting": "PRKD3", "result": 490, "unit": "nM"}
    ]},
    {"smiles": "CS(=O)(=O)c1ccc(-c2nc3n(c2-c2ccncc2)CCC3)cc1", "note": "[SKF-105942]", "values": [
      {"measurement": "Kd", "setting": "PIK4CB", "result": "> 10000", "unit": "nM"}
    ]},
    {"smiles": "CN1C(=O)C(Nc2ccc(Cl)c(C(=O)O)c2)=C(c2ccc(Cl)cc2)C1=O", "note": "[SB-404290]", "values": [
      {"measurement": "Kd", "setting": "PKN1", "result": "> 10000", "unit": "nM"}
    ]},
    {"smiles": "CS(=O)(=O)c1ccc(-c2c(-c3ncn[nH]3)sc(N3CCOCC3)c2C#N)cc1", "values": [
      {"measurement": "Kd", "setting": "PIK3CA", "result": 21, "unit": "nM"},
      {"measurement": "Kd", "setting": "PIK3CB", "result": 77, "unit": "nM"}
    ]}
  ]
}
